Data taken from the supplement of paper PMC6555819.

What was measured:
Experiment in all cases: PBM binding z-score (relative to random genomic background probes); higher = stronger binding; sequences stand for … in GC…GCGATTGACAGCGTAGAATGAAGG
[1] = test system: FXR:RXRa (NR concentration 270 nM, RXRa partner concentration 90 nM)
Method in brief: (§1)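 Antibodies against each partner of ligand-free nuclear receptor dimers (one per run) detected binding on custom Agilent 4×180K protein-binding microarrays after 1 h incubation. The double-stranded probes had 34-nt variable regions carrying direct-repeat seeds, single-nucleotide variants, half-site ablations and random human genomic background sequences. Binding z-scores, from regression-normalized fluorescence, use the random background probes as reference.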

[2] = test system: LXRa:RXRa (NR concentration 270 nM, RXRa partner concentration 90 nM)
Method in brief: as §1

[3] = test system: LXRa homodimer (NR concentration 270 nM)
Method in brief: as §1

[4] = test system: LXRb:RXRa (NR concentration 270 nM, RXRa partner concentration 90 nM)
Method in brief: as §1

[5] = test system: LXRb homodimer (NR concentration 270 nM)
Method in brief: as §1

[6] = test system: PPARa:RXRa (NR concentration 270 nM, RXRa partner concentration 90 nM)
Method in brief: as §1

[7] = test system: PPARg:RXRa (NR concentration 180 nM, RXRa partner concentration 90 nM)
Method in brief: as §1

[8] = test system: PPARg:RXRa 270nM:90nM, anti-RXR (NR concentration 270 nM, RXRa partner concentration 90 nM)
Method in brief: as §1

[9] = test system: PPARg:RXRa 30nM:10nM, anti-RXR (NR concentration 30 nM, RXRa partner concentration 10 nM)
Method in brief: as §1

[10] = test system: PPARg:RXRa 90nM:30nM, anti-RXR (NR concentration 90 nM, RXRa partner concentration 30 nM)
Method in brief: as §1

[11] = test system: PPARg:RXRa DBDmut IVT, anti-RXR (DBD mutation: RXRa K156A/R161A, NR concentration 270 nM, RXRa partner concentration 90 nM)
Method in brief: as §1

[12] = test system: PPARg:RXRa IVT, anti-PPARg (NR concentration 270 nM, RXRa partner concentration 90 nM)
Method in brief: as §1

[13] = test system: PPARg DBDmut:RXRa IVT, anti-PPARg (DBD mutation: PPARg1 K132A/R137A, NR concentration 270 nM, RXRa partner concentration 90 nM)
Method in brief: as §1

[14] = test system: PPARg DBDmut IVT, anti-PPARg (DBD mutation: PPARg1 K132A/R137A, NR concentration 270 nM)
Method in brief: as §1

[15] = test system: PPARg homodimer (NR concentration 180 nM)
Method in brief: as §1

[16] = test system: PXR:RXRa (NR concentration 270 nM, RXRa partner concentration 90 nM)
Method in brief: as §1

[17] = test system: PXR homodimer (NR concentration 270 nM)
Method in brief: as §1

[18] = test system: RARa:RXR (NR concentration 270 nM, RXRa partner concentration 90 nM)
Method in brief: as §1

[19] = test system: RARa homodimer (NR concentration 270 nM)
Method in brief: as §1

[20] = test system: RARb:RXRa (NR concentration 270 nM, RXRa partner concentration 90 nM)
Method in brief: as §1

Sequence	PBM binding z-score [1]	PBM binding z-score [2]	PBM binding z-score [3]	PBM binding z-score [4]	PBM binding z-score [5]	PBM binding z-score [6]	PBM binding z-score [7]	PBM binding z-score [8]	PBM binding z-score [9]	PBM binding z-score [10]	PBM binding z-score [11]	PBM binding z-score [12]	PBM binding z-score [13]	PBM binding z-score [14]	PBM binding z-score [15]	PBM binding z-score [16]	PBM binding z-score [17]	PBM binding z-score [18]	PBM binding z-score [19]	PBM binding z-score [20]
TCTATTAGTTGATTAGGGCCACCGAAACAGCGGA	0.951	0.434	0.125	0.653	0.614	0.786	-0.0833	1.9	3.63	2.7	1.82	0.608	0.893	0.609	0.28	0.517	0.469	0.615	1.05	0.596
CATCGGAGGACAACAGGAGGTCAGAGCTGCCAGA	1.42	2.43	2.12	1.91	-0.192	2.39	0.842	0.724	-0.516	0.267	0.575	1.3	-0.47	-0.762	1.51	2.23	0.834	2.69	0.396	3.08
TCATGTAGATCAAGCAGGTTAAGAAAGCCTGAGT	0.865	0.684	-0.0467	0.774	-0.523	0.929	-0.116	1.74	3.28	2.36	2.01	0.466	0.49	0.274	0.552	0.746	0.293	0.72	-0.363	-0.0113
CCGATTAGGTTATGGGGCATTCAGGCAACGGTGA	0.472	0.574	-0.0892	0.58	-0.609	1.58	2.14	3.35	1.63	2.83	2.29	2.29	-0.258	-1.33	1.18	0.0495	-0.245	0.615	0.0747	1.37
CCTGCTAGGTCATGCTCAGCTAATCTACAGTATG	3.21	2.16	-0.266	1.38	-0.112	2.99	1.9	2.36	0.444	1.35	4.78	3.37	0.405	0.309	0.827	0.957	-0.979	2.05	-0.229	3.75
CGTCCAAGGTCATAGGATGTCAGTGAAGACAGAT	7.4	5.86	1.1	4.02	0.568	5.6	4.69	5.42	1.9	3.95	3.22	3.9	1.13	0.513	2.45	4.69	1.15	4.58	0.89	5.08
GCAGACAGGTGAAACGGAGGTAACTCAGGGTGGC	-0.223	0.247	-0.497	-0.0336	-0.922	0.977	0.646	0.393	-0.282	0.0488	1.09	0.463	-0.413	-1.08	-0.308	0.0496	-0.337	0.668	-0.627	0.729
CCTGCTAGGTCATGGACAGCTAATCTACAGTATG	3.61	2.77	-0.434	1.75	-0.251	3.61	2.53	2.8	0.906	1.75	4.72	3.72	0.434	0.0292	0.812	1.4	-0.443	2.53	0.184	3.84
AGAACGAGGGCAATGAGATGATAGCACGGGTGGC	0.277	0.121	-0.31	-0.282	-0.486	1.02	1.58	0.593	0.201	0.528	3.28	2.47	1.03	0.417	0.45	0.149	0.0572	0.235	0.363	2.05
TCTCGGAGGACACGATAGGTCAGAGCTCGACATC	1.07	1.92	0.208	0.643	-0.585	1.5	0.595	1.43	2.09	1.52	1.4	0.606	-0.736	-0.55	0.932	0.843	-0.337	1.59	-0.7	2.66
TTCCCAAGGTGAGCTGAGGTCGTTGATCCAACTC	3.13	1.59	-0.148	0.959	-1.02	1.55	-0.346	0.767	-0.184	0.534	0.471	1.12	-1.17	-1.13	0.0355	4.98	0.698	2	-0.927	1.75
CCCACTGGGGCAGAAAGGTTACCATACCATCCGG	0.135	0.483	-0.148	0.675	-0.892	2.12	2.04	2.59	0.549	2.22	2.2	3.8	-0.946	-0.994	1.02	0.703	-0.212	1.59	-0.0999	1.86
CCTAGTTGGTCAAGGTCACAGACGCTATAGGTAC	4.56	3.92	1.56	3.6	0.603	4.38	3.54	3.88	1.54	2.79	2.26	3.92	0.729	0.0985	3.27	4.21	2.19	4.66	2.61	4.28
ATCTCTAGGTAAAAGTTAAGTGAATCCCGAGGAT	0.172	0.0131	-0.136	-0.0735	0.69	1.58	3.42	4.91	2.79	4.71	2.03	2.31	1.28	1.28	0.613	-0.127	-0.352	-0.144	0.373	0.28
AGTCAAAGTTCACTAGGTAACGTTAGATTCAGCT	5.17	5.24	3.17	2.95	1.04	4.7	7.15	6.57	3.45	6.1	2.64	4.82	1.46	1.15	2.91	3.95	2.61	3.1	0.915	4.65
AGAATGAGGTTATGATCAGGGAAACAGAATACAT	1.66	1.52	-0.0293	1.41	-0.275	2.83	1.86	1.65	1.17	1.03	1.69	2.07	1.68	0.713	0.605	1.02	0.186	1.6	0.566	1.42
CGTCCAAGGTCAGCAGATCAGTGAAAGCGACGTG	5.09	3.1	-0.179	2.21	-0.172	3.95	2.5	2.9	0.511	1.51	2.68	2.66	0.547	-0.498	2.2	2.49	0.4	3.08	0.548	5.02
TCTAATTGGTCAAAGGTCACACACTCGAAATGCG	6.13	5.81	4.4	5.53	2.67	6.59	10.7	9.75	10.1	12	3.57	6.22	4.31	4.82	12.2	6.35	1.5	7.91	5.86	5.27
TCTGCCAGGTCAACGATGGTCAGCTAATCTGCTA	4.25	3.33	0.136	2.23	0.15	3.46	2.13	2.8	1.53	2.04	2.07	2.98	0.16	0.24	1.11	2.56	-0.453	2.89	-0.675	4.02
TTGAGTAGGTTAGGGGCATTCAGAATGGCGTCGA	0.794	0.55	0.331	1.42	1.36	1.84	1.34	2.8	1.58	2.25	3.21	2.8	0.225	0.781	1.61	0.703	1.3	0.894	1.42	1.42
TCCTATAGGTAAAAGGTGAAAGTCGGTGTGGTAA	2.04	1.54	-0.461	1.82	-0.544	4.65	7.68	7.41	7.38	8.23	3.53	3.95	0.0451	0.327	1.1	1.66	0.259	2.87	0.703	1.85
CGTCCAAAGTCATAGGAGGTCAGTGAAGACAGAT	2.25	4.11	1.4	2.44	0.026	2.82	0.638	0.912	-0.0337	0.296	0.497	1.53	0.0341	0.213	1.59	3.35	1.12	2.86	1.34	2.7
TCATATAGGTTAATGCTAGGTGAAAGTCCGATCT	1.19	2.25	0.441	1.28	0.557	2.55	2.14	3.06	3.79	3.26	4.99	4.12	1.41	0.726	1.47	1.13	0.465	1.52	1.51	1.43
TCGAGTATGTTAGGGGCATTCAGAATGGCGTCGA	0.201	0.198	-0.264	0.596	-0.345	0.669	0.0373	0.882	0.884	1.02	0.969	-0.000912	-0.506	-1.16	-0.24	0.712	0.579	0.48	0.135	0.606
CTCGAAAGGTCGGTTGAGTTGAGTATACGGATAA	2.22	1.48	0.18	1.5	-0.0298	2.27	0.295	0.792	0.314	0.857	0.55	0.513	0.723	0.673	1.04	3.89	0.374	1.81	0.0679	2.71
TCGAGTAGGTTAGGGGCAATCAGAATGGCGTCGA	0.369	0.37	-0.18	0.715	-0.231	1.41	1.53	2.73	1.47	2.42	2.08	1.37	-0.745	-0.163	1.06	0.437	0.0887	0.347	-0.176	1.19
TCAGACAGGTTAAGGTAACTCAGGTACGCAGTCG	1.49	2.63	0.305	1.79	0.039	1.93	0.858	2.5	4.03	3.21	2.56	0.69	0.624	0.18	1.1	1.1	0.461	1.54	0.655	1.51
ACTAGCAGGCCATGTTTGGGTCACTCAAACAAAG	0.27	-0.058	-0.283	0.735	-0.846	1.31	0.145	0.304	-0.51	-0.31	0.691	1.13	-0.241	-1.08	0.0761	0.404	-0.559	1.37	-0.914	1.72
CGAACGAGGTCAAGGACAGTGAATCTCCGCACGC	7.55	5.54	0.753	4.4	0.542	5.95	7.29	6.61	3.39	5.65	5.22	5.6	0.997	-0.199	2.14	4.9	0.979	5.15	0.619	5.24
